Measured values published in PubChem BioAssay AID489025 (Southern Research Specialized Biocontainment Screening …, 2010).
In all, about 2,300 compounds went through this assay and about 790 (34%) were called active. Some of the results follow. Results with a measured potency or affinity are listed apart. Values without a mark were called inactive. The rule behind the calls is not given here.

assay: THP-1 cell cytotoxicity, dose response, cytotoxicity control for non-replicating M. tuberculosis project (AID 489025); conditions: THP-1 cell viability; series mostly up to 40 µM; viability: at the top concentration

SMILES	viability [%]
CC(=O)Oc1c(-c2ccco2)oc2ccccc2c1=O	82.7
N/C(=N\OC(=O)c1cccc(Br)c1)c1ccc([N+](=O)[O-])cc1	102
O=[N+]([O-])c1ccc2nc(SCc3cn4cc(Cl)ccc4n3)[nH]c2c1	99.3
CCOC(=O)COn1c(-c2cccc(Cl)c2)nc2ccc([N+](=O)[O-])cc21	86.9
O=c1c2cc(Cl)ccc2nc(-c2ccccc2Cl)n1O	113
O=C(Oc1cccc([N+](=O)[O-])c1)c1ccc2c(=O)n3c(nc2c1)CCC3	116
O=c1c2c([N+](=O)[O-])cc([N+](=O)[O-])cc2sn1-c1ccc(Br)cc1	90.1
Cc1nc2ccc(Cl)cc2nc(C)/c1=N\O	110
CC(=O)c1cc2c(ccc3ccccc32)oc1=O	110
CCOc1ncccc1C(=O)OCC(=O)N1CCc2ccccc21	95.2
C=C(C)C1CC=C(C)/C(=N/NC(=O)CNc2ccc(OCC)cc2)C1 (configuration not stated)	92
CC(C)OC(=O)c1c2c(n3ccccc13)C(=O)c1ccccc1C2=O	83.2
COc1cc(C(=O)ON=C2C=C(C)C(=O)C(C)=C2)cc(OC)c1OC	71.2
COc1ccc(CCNc2cc(-c3ccccc3)nc3ncnn23)cc1	79.6
Cc1nn2c(NCCN(C)C)c3c(nc2c1-c1ccccc1)CCCC3	71
COc1cccc(C(=O)OCn2nnc3ccccc3c2=O)c1OC	88.7

SMILES	viability [%]
O=C(OCn1nnc2ccccc2c1=O)c1ccc(Br)o1	101
Cc1cccc(Cn2ccc(NC(=O)c3ccc4c(c3)OCO4)n2)c1	94.6
Cc1ccc(NC(=O)COC(=O)CCc2c[nH]c3ccccc23)cc1[N+](=O)[O-]	97.8
O=C(NCCC1=CCCCC1)c1ccc(F)cc1	86.6
Cc1ccc(NC(=O)CNc2ccc(OC(C)C)cc2)cc1	93.2
Cc1ccc(NC(=O)COCC(=O)Nc2ccc(C)cc2)cc1	121
CSc1ccc(C(=O)C2CCCN(Cc3cc4ccccc4[nH]3)C2)cc1 (configuration not stated)	79.9
COc1ccc(C(=O)C2CCCN(C(=O)c3ccc(CSC)o3)C2)cc1F (configuration not stated)	106
COC(=O)c1ccccc1NC(=O)C1CC(c2ccc(F)cc2)=NO1 (configuration not stated)	73.4
CC(=O)OCCN(C)c1cc(SC(C)C)c2nonc2c1[N+](=O)[O-]	102
CCCNC(=O)COC(=O)c1cc2c(=O)n3ccccc3nc2s1	103
Cc1csc(=Nc2cccnc2)n1CC1CCCCC1	80.9
Cc1ccc2c(CC(=O)OCC(=O)Nc3ccc(Cl)cn3)coc2c1	118
O=C(Oc1ccccc1)c1cc2ccccc2o1	136
CCc1ccc(OCCCC(=O)Nc2nccs2)cc1	90.2
COc1ccc(NC(=O)CO/N=C2/CCCc3nonc32)c(OC)c1	103
